Laboratory results: PubChem BioAssay (NCI)
This is part of a sample that, as a whole, favours compounds with a hit. Of some 83,000 tested, about 20% had one in any assay.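 Treatment: one concentration, 48 hours, 96-well format. Scoring: percent growth, with anything below 10 considered active.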 Active and inactive are the calls of the source.

Tests used:
Experiment in all cases: NCI-60 one-dose screen, 48 h (100 = growth as untreated, 0 = no growth, -100 = all killed)
Details in all cases: 10 µM unless noted
T-47D breast = test system: T-47D breast
BT-549 breast = test system: BT-549 breast
MDA-MB-435 melanoma = test system: MDA-MB-435 melanoma
SW-620 colon = test system: SW-620 colon
MCF7 breast = test system: MCF7 breast
HCT-116 colon = test system: HCT-116 colon
HCC-2998 colon = test system: HCC-2998 colon
KM12 colon = test system: KM12 colon

Measured: growth

O=C(Nc1cccc2cccnc12)c1cc(C(=O)c2ccc(Cl)cc2)n2ccc(-c3ccncc3)cc12
inactive: T-47D breast 95.7% | BT-549 breast 93.9% | MDA-MB-435 melanoma 97.6% | SW-620 colon 90.6% | MCF7 breast 98.3% | HCT-116 colon 101% | HCC-2998 colon 113% | KM12 colon 108%

N#C/C(=C(/O)CCCO)c1nc2ccccc2c(=O)[nH]1
inactive: T-47D breast 101% | BT-549 breast 109% | MDA-MB-435 melanoma 168% | SW-620 colon 108% | MCF7 breast 86.6% | HCT-116 colon 98.9% | HCC-2998 colon 73.5% | KM12 colon 100%

Fc1cc2[nH]ncc2c2c3c(c(-c4cn[nH]c4C(F)(F)F)nc12)C1CCC3C1 (stereo not drawn)
active: T-47D breast 3.94% | BT-549 breast -60.7% | SW-620 colon 2.37% | MCF7 breast 2.59% | HCT-116 colon 1.87% | KM12 colon 7.9%
inactive: MDA-MB-435 melanoma 22.8% | HCC-2998 colon 14.7%

O=C(N=c1n(-c2ccccc2)nc2n1CCN2C1=NCCN1)c1ccc(Cl)cc1
inactive: T-47D breast 83.9% | BT-549 breast 101% | MDA-MB-435 melanoma 42.1% | SW-620 colon 79.5% | MCF7 breast 86.4% | HCT-116 colon 103% | HCC-2998 colon 73% | KM12 colon 99.3%

CCOc1ccccc1/C=N\Nc1ccc(S(=O)(=O)c2ccc(N/N=C/c3ccccc3OCC)cc2)cc1
inactive: T-47D breast 75.6% | BT-549 breast 83.4% | MDA-MB-435 melanoma 99.3% | SW-620 colon 97.9% | MCF7 breast 79.1% | HCT-116 colon 87.5% | HCC-2998 colon 107% | KM12 colon 91.5%

O=C(NNc1ccc(-c2ccccc2)nn1)c1ccccc1
inactive: T-47D breast 98.8% | BT-549 breast 94.6% | MDA-MB-435 melanoma 101% | SW-620 colon 103% | MCF7 breast 92% | HCT-116 colon 91.3% | HCC-2998 colon 106% | KM12 colon 102%

COc1cc(Cl)cc(-c2nn(C(=O)NS(=O)(=O)c3ccccc3)cc2-c2ccncc2)c1
inactive: T-47D breast 92.5% | BT-549 breast 36.9% | MDA-MB-435 melanoma 91% | SW-620 colon 114% | MCF7 breast 99.8% | HCT-116 colon 93.7% | KM12 colon 102%

C=C(C)[C@@H]1CC[C@]2(C)[C@H](CC[C@@H]3[C@@H]([C@@](C)(O)CCC=C(C)C)CC[C@]32C)[C@@]1(C)CCC(=O)O
active: BT-549 breast -22% [100 µM] | MDA-MB-435 melanoma -36.7% [100 µM] | SW-620 colon 0.938% [100 µM] | MCF7 breast 7.92% [100 µM] | HCT-116 colon -39.4% [100 µM] | KM12 colon -55.2% [100 µM]
inactive: T-47D breast 17% [100 µM]

COc1ccc(OC)c(NC=O)c1
inactive: T-47D breast 101% | BT-549 breast 109% | MDA-MB-435 melanoma 104% | SW-620 colon 105% | MCF7 breast 96.4% | HCT-116 colon 101% | HCC-2998 colon 103% | KM12 colon 109%

Cc1ccc(S(=O)(=O)n2cc(C(=O)C(=O)N3CCCCC3)c3ccccc32)cc1
inactive: T-47D breast 36.1% | BT-549 breast 74.8% | MDA-MB-435 melanoma 87.1% | SW-620 colon 123% | MCF7 breast 85.8% | HCT-116 colon 65.6% | KM12 colon 87.6%

CCc1ccc(C2=C/C(=C/c3ccccc3)C(=O)N2CCc2ccc(S(N)(=O)=O)cc2)cc1
inactive: T-47D breast 97.8% | BT-549 breast 100% | MDA-MB-435 melanoma 110% | SW-620 colon 106% | MCF7 breast 96.3% | HCT-116 colon 103% | KM12 colon 104%

COc1ccc(-c2ccc(NNC(=O)c3ccc(F)cc3)nn2)cc1OC
inactive: T-47D breast 20% | BT-549 breast 58.4% | MDA-MB-435 melanoma 83.2% | SW-620 colon 75.1% | MCF7 breast 51.1% | HCT-116 colon 66.2% | KM12 colon 92.3%

O=C1/C(=C/c2ccc(OCc3ccccc3)cc2)Oc2cc(OCCN3CCCCC3)ccc21
inactive: T-47D breast 63.4% | BT-549 breast 85.3% | MDA-MB-435 melanoma 54.7% | SW-620 colon 71.1% | MCF7 breast 65.2% | HCT-116 colon 52.3% | KM12 colon 82.3%

COc1ncc(-c2ccc3nccc(C#CCCCCC(=O)NO)c3c2)cc1NS(=O)(=O)c1ccc(F)cc1F
active: T-47D breast -22.6% | BT-549 breast -13.2% | MDA-MB-435 melanoma -7.72% | SW-620 colon -30.9% | MCF7 breast 2.33% | HCT-116 colon -50.3% | KM12 colon 9.84%

CCOC(=O)c1nn(C2CCCCO2)c2ccc(NS(=O)(=O)c3ccc(C)cc3)cc12 (stereo not drawn)
inactive: T-47D breast 80% | BT-549 breast 91.8% | MDA-MB-435 melanoma 100% | SW-620 colon 98.1% | MCF7 breast 93.1% | HCT-116 colon 87.8% | HCC-2998 colon 107% | KM12 colon 104%
